# Measurements published in PubChem BioAssay (NCATS).
# Results filed as inconclusive are left out. Where a call stands in place of a potency, no number is given. Values without a mark were called inactive. Active and inactive are the calls of the source. Calls follow the shape of the dose curve; as a rule, active = well fitted inhibition curve with a large enough effect; inconclusive = small, poorly fitted or top-dose-only effect; inactive = flat fitted curve, though single readings scatter.
# Key:
# [1] = qHTS profiling for inhibitors of Plasmodium falciparum proliferation (AID 504749); also: nearly all actives have a fitted effect of over 60% in size; conditions: P. falciparum in erythrocytes, SYBR Green DNA, 72 h
# How it was run: (§1)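 P. falciparum-infected erythrocytes (0.3% parasitemia, 2.5% hematocrit final) were exposed to compounds for 72 h at 37 C in 5% CO2, then lysed with SYBR Green buffer overnight at room temperature; parasite DNA fluorescence was normalized to artemisinin and DMSO controls.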
# 3D7 = assay: as above; conditions: P. falciparum in erythrocytes, SYBR Green DNA, 72 h; series mostly up to 28.7 µM
# How it was run: as §1
# 7G8 = assay: as above; conditions: P. falciparum in erythrocytes, SYBR Green DNA, 72 h; series mostly up to 28.7 µM
# How it was run: as §1
# AA1029 = assay: as above; conditions: P. falciparum in erythrocytes, SYBR Green DNA, 72 h; series mostly up to 28.7 µM
# How it was run: as §1
# AS120 = assay: as above; conditions: P. falciparum in erythrocytes, SYBR Green DNA, 72 h; series mostly up to 28.7 µM
# How it was run: as §1
# ATS189 = assay: as above; conditions: P. falciparum in erythrocytes, SYBR Green DNA, 72 h; series mostly up to 28.7 µM
# How it was run: as §1
# ATS95 = assay: as above; conditions: P. falciparum in erythrocytes, SYBR Green DNA, 72 h; series mostly up to 28.7 µM
# How it was run: as §1
# C2A = assay: as above; conditions: P. falciparum in erythrocytes, SYBR Green DNA, 72 h; series mostly up to 28.7 µM
# How it was run: as §1
# CP185 = assay: as above; conditions: P. falciparum in erythrocytes, SYBR Green DNA, 72 h; series mostly up to 28.7 µM
# How it was run: as §1
# CP191 = assay: as above; conditions: P. falciparum in erythrocytes, SYBR Green DNA, 72 h; series mostly up to 28.7 µM
# How it was run: as §1
# CP192 = assay: as above; conditions: P. falciparum in erythrocytes, SYBR Green DNA, 72 h; series mostly up to 28.7 µM
# How it was run: as §1
# CP194 = assay: as above; conditions: P. falciparum in erythrocytes, SYBR Green DNA, 72 h; series mostly up to 28.7 µM
# How it was run: as §1
# CP201 = assay: as above; conditions: P. falciparum in erythrocytes, SYBR Green DNA, 72 h; series mostly up to 28.7 µM
# How it was run: as §1
# CP203 = assay: as above; conditions: P. falciparum in erythrocytes, SYBR Green DNA, 72 h; series mostly up to 28.7 µM
# How it was run: as §1
# CP211 = assay: as above; conditions: P. falciparum in erythrocytes, SYBR Green DNA, 72 h; series mostly up to 28.7 µM
# How it was run: as §1
# CP215 = assay: as above; conditions: P. falciparum in erythrocytes, SYBR Green DNA, 72 h; series mostly up to 28.7 µM
# How it was run: as §1
# CP217 = assay: as above; conditions: P. falciparum in erythrocytes, SYBR Green DNA, 72 h; series mostly up to 28.7 µM
# How it was run: as §1
# CP237 = assay: as above; conditions: P. falciparum in erythrocytes, SYBR Green DNA, 72 h; series mostly up to 28.7 µM
# How it was run: as §1
# CP238 = assay: as above; conditions: P. falciparum in erythrocytes, SYBR Green DNA, 72 h; series mostly up to 28.7 µM
# How it was run: as §1
# CP247 = assay: as above; conditions: P. falciparum in erythrocytes, SYBR Green DNA, 72 h; series mostly up to 28.7 µM
# How it was run: as §1
# [2] = at 28.7 µM (top of the series), parasite line A
# [3] = at 28.7 µM (top of the series), parasite line B
# Potency is read from the fitted curve at half-maximal effect.
smiles,measurement,setting,value
COc1ccc2c(c1)OC(C)(C)C(c1ccccc1)C2c1ccc(OCCN2CCCC2)cc1 (stereo unspecified),Potency,[1]; parasite line A,2.24 µM (active)
same,Potency,[1]; parasite line B,3.98 µM (active)
same,Potency,3D7,3.16 µM (active)
same,Potency,7G8,2.82 µM (active)
same,Potency,AA1029,3.55 µM (active)
same,Potency,AS120,3.16 µM (active)
same,Potency,ATS189,3.55 µM (active)
same,Potency,ATS95,5.01 µM (active)
same,Potency,C2A,4.47 µM (active)
same,Potency,CP185,3.98 µM (active)
same,Potency,CP191,2.51 µM (active)
same,Potency,CP192,10.7 µM (active)
same,Potency,CP194,6.75 µM (active)
same,Potency,CP201,5.36 µM (active)
same,Potency,CP203,12 µM (active)
same,Potency,CP211,10.7 µM (active)
same,Potency,CP215,9.53 µM (active)
same,Potency,CP217,3.16 µM (active)
same,Potency,CP237,3.98 µM (active)
same,Potency,CP238,11.2 µM (active)
same,Potency,CP247,2.51 µM (active)
O=C(NNCNNC(=O)c1ccncc1)c1ccncc1,"activity, negative = inhibition",[1]; [2],1.43%
same,"activity, negative = inhibition",[1]; [3],9.6%
same,Potency,3D7,inactive
same,Potency,7G8,inactive
same,Potency,AA1029,inactive
same,Potency,AS120,inactive
same,Potency,ATS189,inactive
same,Potency,ATS95,inactive
same,Potency,C2A,inactive
same,Potency,CP185,inactive
same,Potency,CP191,inactive
same,Potency,CP192,inactive
same,Potency,CP194,inactive
same,Potency,CP201,inactive
same,Potency,CP203,inactive
same,Potency,CP211,inactive
same,Potency,CP215,inactive
same,Potency,CP217,inactive
same,Potency,CP237,inactive
same,Potency,CP238,inactive
same,Potency,CP247,inactive
CC(C)CCC[C@@H](C)[C@H]1CC[C@H]2[C@@H]3CC[C@@H]4C[C@H](O)CC[C@]4(C)[C@H]3CC[C@]12C,"activity, negative = inhibition",[1]; [2],-5.47%
same,"activity, negative = inhibition",[1]; [3],5.75%
same,Potency,3D7,inactive
same,Potency,7G8,inactive
same,Potency,AA1029,inactive
same,Potency,AS120,inactive
same,Potency,ATS189,inactive
same,Potency,ATS95,inactive
same,Potency,C2A,inactive
same,Potency,CP185,inactive
same,Potency,CP191,inactive
same,Potency,CP192,inactive
same,Potency,CP194,inactive
same,Potency,CP201,inactive
same,Potency,CP203,inactive
same,Potency,CP211,inactive
same,Potency,CP215,inactive
same,Potency,CP217,inactive
same,Potency,CP237,inactive
same,Potency,CP238,inactive
same,Potency,CP247,inactive
O=C(O)Cc1cc(I)c(Oc2ccc(O)c(I)c2)c(I)c1,"activity, negative = inhibition","[1]; at 12.8 µM (top of the series), parasite line A",1.81%
same,"activity, negative = inhibition","[1]; at 12.8 µM (top of the series), parasite line B",6.07%
same,Potency,3D7,inactive
same,Potency,7G8,inactive
same,Potency,AA1029,inactive
same,Potency,AS120,inactive
same,Potency,ATS189,inactive
same,Potency,ATS95,inactive
same,Potency,C2A,inactive
same,Potency,CP185,inactive
same,Potency,CP191,inactive
same,Potency,CP192,inactive
same,Potency,CP194,inactive
same,Potency,CP201,inactive
same,Potency,CP203,inactive
same,Potency,CP211,inactive
same,Potency,CP215,inactive
same,Potency,CP217,inactive
same,Potency,CP237,inactive
same,Potency,CP238,inactive
same,Potency,CP247,inactive
Cc1ccccn1,"activity, negative = inhibition",[1]; [2],14.6%
same,"activity, negative = inhibition",[1]; [3],15%
same,Potency,3D7,inactive
same,Potency,7G8,inactive
same,Potency,AA1029,inactive
same,Potency,AS120,inactive
same,Potency,ATS189,inactive
same,Potency,ATS95,inactive
same,Potency,C2A,inactive
same,Potency,CP185,inactive
same,Potency,CP191,inactive
same,Potency,CP192,inactive
same,Potency,CP194,inactive
same,Potency,CP201,inactive
same,Potency,CP203,inactive
same,Potency,CP211,inactive
same,Potency,CP215,inactive
same,Potency,CP217,inactive
same,Potency,CP237,inactive
same,Potency,CP238,inactive
same,Potency,CP247,inactive
CCOc1ccc(NC(=S)Nc2ccc(OCC)cc2)cc1,"activity, negative = inhibition",[1]; [2],1.76%
same,"activity, negative = inhibition",[1]; [3],-2.23%
same,Potency,3D7,inactive
same,Potency,7G8,inactive
same,Potency,AA1029,inactive
same,Potency,AS120,inactive
same,Potency,ATS189,inactive
same,Potency,ATS95,inactive
same,Potency,C2A,inactive
same,Potency,CP185,inactive
same,Potency,CP191,inactive
same,Potency,CP192,inactive
same,Potency,CP194,inactive
same,Potency,CP201,inactive
same,Potency,CP203,inactive
same,Potency,CP211,inactive
same,Potency,CP215,inactive
same,Potency,CP217,inactive
same,Potency,CP237,inactive
same,Potency,CP238,inactive
same,Potency,CP247,inactive
CC(=O)N[C@@H]1C(O[C@H]2O[C@H](C(=O)O)C(O)[C@H](O)[C@H]2O)[C@H](O)[C@@H](CO)O[C@H]1O[C@@H]1C(C(=O)O)O[C@@H](O[C@H]2[C@H](O)[C@@H](CO)OC(O)[C@@H]2NC(C)=O)[C@H](O)[C@H]1O (stereo partly specified),"activity, negative = inhibition",[1]; [2],0.279%
same,"activity, negative = inhibition",[1]; [3],2.2%
same,Potency,3D7,inactive
same,Potency,7G8,inactive
same,Potency,AA1029,inactive
same,Potency,AS120,inactive
same,Potency,ATS189,inactive
same,Potency,ATS95,inactive
same,Potency,C2A,inactive
same,Potency,CP185,inactive
same,Potency,CP191,inactive
same,Potency,CP192,inactive
same,Potency,CP194,inactive
same,Potency,CP201,inactive
same,Potency,CP203,inactive
same,Potency,CP211,inactive
same,Potency,CP215,inactive
same,Potency,CP217,inactive
same,Potency,CP237,inactive
same,Potency,CP238,inactive
same,Potency,CP247,inactive
Oc1cc(O)cc(O)c1,"activity, negative = inhibition",[1]; [2],0.686%
same,"activity, negative = inhibition",[1]; [3],-2.93%
same,Potency,3D7,inactive
same,Potency,7G8,inactive
same,Potency,AA1029,inactive
same,Potency,AS120,inactive
same,Potency,ATS189,inactive
same,Potency,ATS95,inactive
same,Potency,C2A,inactive
same,Potency,CP185,inactive
same,Potency,CP191,inactive
same,Potency,CP192,inactive
same,Potency,CP194,inactive
same,Potency,CP201,inactive
same,Potency,CP203,inactive
same,Potency,CP211,inactive
same,Potency,CP215,inactive
same,Potency,CP217,inactive
same,Potency,CP237,inactive
same,Potency,CP238,inactive
same,Potency,CP247,inactive
COc1cc2c(cc1OC)[C@@H](Cc1cc(OC)c(OC)c(OC)c1)[N+](C)(CCCOC(=O)CC/C=C/CCC(=O)OCCC[N+]1(C)CCc3cc(OC)c(OC)cc3[C@H]1Cc1cc(OC)c(OC)c(OC)c1)CC2 (stereo partly specified),"activity, negative = inhibition",[1]; [2],0.013%
same,"activity, negative = inhibition",[1]; [3],-1.97%
same,Potency,3D7,inactive
same,Potency,7G8,inactive
same,Potency,AA1029,inactive
same,Potency,AS120,inactive
same,Potency,ATS189,inactive
same,Potency,ATS95,inactive
same,Potency,C2A,inactive
same,Potency,CP185,inactive
same,Potency,CP191,inactive
same,Potency,CP192,inactive
same,Potency,CP194,inactive
same,Potency,CP201,inactive
same,Potency,CP203,inactive
same,Potency,CP211,inactive
same,Potency,CP215,inactive
same,Potency,CP217,inactive
same,Potency,CP237,inactive
same,Potency,CP238,inactive
same,Potency,CP247,inactive
CCCCCCCCCCCCCCCCCC(=O)OC[C@@H](O)[C@H]1OC[C@H](O)[C@H]1O,"activity, negative = inhibition",[1]; [2],-5.9%
same,"activity, negative = inhibition",[1]; [3],-8.53%
same,Potency,3D7,inactive
same,Potency,7G8,inactive
same,Potency,AA1029,inactive
same,Potency,AS120,inactive
same,Potency,ATS189,inactive
same,Potency,ATS95,inactive
same,Potency,C2A,inactive
same,Potency,CP185,inactive
same,Potency,CP191,inactive
same,Potency,CP192,inactive
same,Potency,CP194,inactive
same,Potency,CP201,inactive
same,Potency,CP203,inactive
same,Potency,CP211,inactive
same,Potency,CP215,inactive
same,Potency,CP217,inactive
same,Potency,CP237,inactive
same,Potency,CP238,inactive
same,Potency,CP247,inactive
FC(F)OC(Cl)C(F)(F)F (stereo unspecified),"activity, negative = inhibition",[1]; [2],2.2%
same,"activity, negative = inhibition",[1]; [3],13%
same,Potency,3D7,inactive
same,Potency,7G8,inactive
same,Potency,AA1029,inactive
same,Potency,AS120,inactive
same,Potency,ATS189,inactive
same,Potency,ATS95,inactive
same,Potency,C2A,inactive
same,Potency,CP185,inactive
same,Potency,CP191,inactive
same,Potency,CP192,inactive
same,Potency,CP194,inactive
same,Potency,CP201,inactive
same,Potency,CP203,inactive
same,Potency,CP211,inactive
same,Potency,CP215,inactive
same,Potency,CP217,inactive
same,Potency,CP237,inactive
same,Potency,CP238,inactive
same,Potency,CP247,inactive
